Laboratory results reported in PubChem BioAssay (NCI).
The panel holds about 79,000 compounds, 15% with a hit somewhere; the sample as a whole holds those more often. Unmarked numbers belong to inactive results. Active and inactive are the calls of the source. Cut-off read from the data, not from the text of the source: active = growth inhibition above about 70%; inactive = the rest.

Columns and labels:
[1] = NCI Yeast Anticancer Drug Screen. Data for the rad50 strain (AID 155);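 note: 0% = growth of vehicle-only cultures of the same strain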; conditions: S. cerevisiae rad50 strain growth inhibition, hits give high values
Summary of the method: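 DNA repair mutant yeast, compound exposure, growth read-out; inhibition is taken relative to vehicle.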

[2] = NCI Yeast Anticancer Drug Screen. Data for the mec2-1 strain (AID 157); conditions: S. cerevisiae mec2-1 strain, hits give high values
Summary of the method: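 mec2-1 yeast strain, carrying an alteration in DNA damage repair or cell cycle control, was exposed to compounds; growth inhibition was measured relative to vehicle-treated controls.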

[3] = NCI Yeast Anticancer Drug Screen. Data for the sgs1 mgt1 strain (AID 161);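 note: 0% = growth of cultures given vehicle only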; conditions: S. cerevisiae sgs1 mgt1 strain, hits give high values
Summary of the method: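 Percent growth inhibition was derived by comparing compound-exposed mutant yeast with vehicle-exposed cultures. The strain carries alterations in DNA damage repair.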

[4] = NCI Yeast Anticancer Drug Screen. Data for the cln2 rad14 strain (AID 165);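 note: 0% = growth equal to vehicle treated cultures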; conditions: S. cerevisiae cln2 rad14 strain, hits give high values
Summary of the method: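 Yeast carrying cln2 and rad14 alterations (cell cycle control and DNA damage repair) were exposed to compounds. Growth inhibition was measured against vehicle-treated controls.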

[5] = NCI Yeast Anticancer Drug Screen. Data for the bub3 strain (AID 167); conditions: S. cerevisiae bub3 mutant strain, hits give high values
Summary of the method: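 In this screen, a yeast mutant lacking normal mitotic checkpoint function is challenged with compound. Relative growth versus vehicle gives the inhibition value.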

[6] = NCI Yeast Anticancer Drug Screen. Data for the mlh1 rad18 strain (AID 175); conditions: S. cerevisiae mlh1 rad18 strain growth inhibition, hits give high values
Summary of the method: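 Growth inhibition of the yeast strain was measured after compound exposure and expressed relative to vehicle-treated controls. The strain carries defined defects in DNA damage repair.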

[7] = at 5.0 µM (retest, dose inferred, filed as 0.5)
[8] = at 50.0 µM (retest, dose inferred, filed as 5.0)

Row | SMILES | growth inhibition [1, 7] [%] | growth inhibition [1, 8] | growth inhibition ([1]; at 50.0 µM) | growth inhibition [2, 7] [%] | growth inhibition [2, 8] | growth inhibition ([2]; at 50.0 µM) | growth inhibition [3, 7] [%] | growth inhibition [3, 8] | growth inhibition ([3]; at 50.0 µM) | growth inhibition [4, 7] [%] | growth inhibition [4, 8] | growth inhibition ([4]; at 50.0 µM) | growth inhibition [5, 7] [%] | growth inhibition [5, 8] | growth inhibition ([5]; at 50.0 µM) | growth inhibition [6, 7] [%] | growth inhibition [6, 8] | growth inhibition ([6]; at 50.0 µM)
1 | CC(=O)C1C(=O)C=C(C)OC1=O (stereo not given) | 4 | 21% | 40.5% | 8 | 18% | 29.1% | 1 | 18% | -0.75% | 7 | 13% | 3.7% | 0 | 2% | 28.9% | 4 | 23% | 70.7% (active)
2 | O=C(OCc1ccccc1)c1ccc(O)cc1 | 6 | 79% (active) | 96.8% (active) | -1 | 85% (active) | 98.3% (active) | 1 | 64% | 98.5% (active) | 2 | 39% | 85.8% (active) | 9 | 91% (active) | 97.8% (active) | 2 | 88% (active) | 99% (active)
3 | CCCCCCCCCCCCCC1OC(=O)C(C)=C1C(=O)O (stereo not given) | -10 | 50% | 72.6% (active) | -7 | 73% (active) | 26.9% | -2 | 60% | 47.5% | -65 | 59% | 10.6% | -17 | -25% | 27.4% | -10 | 74% (active) | 61.9%
4 | CN1C(C)(C)CC(O)(C#N)CC1(C)C | 4 | 99% (active) | 98.6% (active) | 2 | 99% (active) | 99.7% (active) | 1 | 99% (active) | 99.3% (active) | -6 | 97% (active) | 99.2% (active) | -7 | 99% (active) | 99.5% (active) | 12 | 99% (active) | 99.4% (active)
5 | N#C/C(=C\NC(=S)Nc1cc(Cl)ccc1Cl)c1nc2ccccc2s1 | 21 | 25% | 34.2% | 7 | 21% | 15.1% | 2 | 4% | 10.1% | 20 | 29% | 39.6% | 7 | 19% | 37.4% | 21 | 12% | 27.1%
